In PubChem BioAssay (NCI) one finds growth data, which are given here for eight compounds.

Holding throughout (assay): NCI-60 one-dose screen, 48 h (100 = growth as untreated, 0 = no growth, -100 = all killed)
What all share (conditions): 10 µM unless noted

Assay [1] deals with HCT-15 colon.
The subject of assay [2] is HT29 colon.
The test system of assay [3] is SNB-75 CNS.
The test system of assay [4] is SNB-19 CNS.
In assay [5] the test system is U251 CNS.
Assay [6] concerns PC-3 prostate.
Assay [7] concerns SK-MEL-5 melanoma.
Assay [8] has as its system UACC-62 melanoma.
Assay [9] relates to LOX IMVI melanoma.
For assay [10], the system named is SK-MEL-28 melanoma.
For assay [11], the system named is EKVX NSCLC.
Assay [12] has as its system SN12C renal.
For assay [13], the system named is UO-31 renal.
In assay [14] the test system is TK-10 renal.
The test system of assay [15] is ACHN renal.
The test system of assay [16] is CAKI-1 renal.
The subject of assay [17] is A498 renal.
Assay [18] relates to CCRF-CEM leukemia.
Assay [19] concerns MOLT-4 leukemia.

The panel holds about 83,000 compounds, 20% with a hit somewhere; the sample as a whole holds those more often.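 For each line, cells grew in 96-well plates with the test compound present at a single concentration for 48 hours.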 Unmarked numbers belong to inactive results. Activity calls are given as the source filed them. The calls were made as follows: active = growth percent below 10; inactive = the rest.

On to `O=C(NOCCO)c1cc(CN2OCCCC2=O)c(F)c(F)c1Nc1ccc(I)cc1F`, for which the growth in assay [1] is 50.6%; in assay [2], 8.15% (active); in assay [3], 71.5%; in [4], 51.8%; in [5], 40.6%; in [6], 99.3%. Besides, the growth in assay [7] is 45.7%; in assay [8], 4% (active); in [9], 19.4%; in [10] it was 3.09% (active); in assay [11], 46%; in [12] it was 49.5%. Further, the growth in assay [13] was 15%; in [14], 36.4%; in [15], 49.5%; in assay [16], 40.8%; in assay [17], -33% (active); in assay [18] it was 101%. Further, the growth in [19] was 76.6%.

Turning to `COc1ncc(-c2ccc3nccc(-c4ccnnc4)c3c2)cc1NS(=O)(=O)c1ccc(F)cc1F`, the growth in assay [1] is -15% (active); in assay [2], -10.4% (active); in assay [3], -29.8% (active); in [4], -42.8% (active); in assay [5] it was -62.3% (active); in assay [6], -0.788% (active). Besides, the growth in assay [7] is -95.8% (active); in [8], -67.4% (active); in assay [9], -42.8% (active); in [10], -17.4% (active); in [11] it was -7.55% (active); in assay [12], 16.4%. Further, the growth in [13] is -25.7% (active); in assay [14], -44.7% (active); in assay [15], 15.3%; in assay [16], -19.8% (active); in [17], -48.2% (active); in assay [18], 1.61% (active). Further, the growth in [19] was -11.9% (active).

With `Cc1[nH]c(/C=C2\C(=O)Nc3ccc(F)cc32)c(C)c1C(=O)NC[C@H](O)CN1CCOCC1`, the growth in assay [1] is 19.1%; in [2], 9.81% (active); in assay [3], 35.2%; in [4] it was 96.7%; in assay [5], 60.5%; in assay [6] it was 36.2%. The growth was 21.4% in assay [7]; 29.9% in [8]; 9.27% (active) in assay [9]; 17.7% in assay [10]; 44.9% in assay [11]; 27.6% in [12]. Besides, the growth is -1.44% (active) in [13]; 50.1% in assay [14]; 23.8% in [15]; 4.97% (active) in assay [16]; 30.5% in assay [17]; 33% in [18]. Further, the growth in assay [19] is 15.7%.

Turning to `CO[C@@H](C)Cn1c(=O)n(C)c2cnc3ccc(-c4cncc(C(C)(C)O)c4)cc3c21`, the growth in assay [1] was 7.42% (active); in assay [2], 2.26% (active); in [3], -41.8% (active); in [4], 8.17% (active); in assay [5], 2.44% (active); in assay [6] it was 7.66% (active). Also, the growth was -96.5% (active) in assay [7]; -37.6% (active) in [8]; -33.8% (active) in [9]; -8.17% (active) in assay [10]; 4.47% (active) in assay [11]; 14.5% in [12]. The growth is -18.6% (active) in [13]; -49.6% (active) in assay [14]; 3.66% (active) in assay [15]; -15.5% (active) in assay [16]; -55.5% (active) in [17]; 10.4% in assay [18]. In [19], the growth was -8.71% (active).

As for `CCCCCC(=O)OCc1ccc(Cl)c(Cl)c1`, the growth in assay [1] is 109%; in assay [2] it was 109%; in [3], 96.5%; in [4] it was 105%; in [5] it was 98.2%; in assay [6], 96.3%. Moreover, the growth in assay [7] was 108%; in [8] it was 106%; in assay [9], 96%; in assay [10] it was 111%; in assay [11], 116%; in [12] it was 111%. Also, the growth in assay [13] is 90.5%; in assay [14] it was 104%; in assay [15], 107%; in assay [16] it was 103%; in assay [17], 92.6%; in [18] it was 109%. The growth in assay [19] is 98.7%.

Regarding `COc1ccc(-c2cc3c(C)nc(N)nc3n(C3CCC(OCCO)CC3)c2=O)cn1` (configuration not stated), the growth is 3.45% (active) in assay [1]; 1.24% (active) in assay [2]; -50.6% (active) in assay [3]; -7.7% (active) in [4]; -13.8% (active) in assay [5]; 5.19% (active) in assay [6]. For the same compound, the growth in assay [7] was -77.3% (active); in [8], -52.5% (active); in assay [9], -55.5% (active); in [10] it was -29.4% (active); in [11], -4.74% (active); in assay [12], 7.14% (active). In addition, the growth was -33.8% (active) in [13]; -43.4% (active) in assay [14]; -10.3% (active) in [15]; -43.4% (active) in [16]; -55.8% (active) in assay [17]; 14.6% in assay [18]. Also, the growth in assay [19] was 8.49% (active).

`Oc1ccc(C(c2ccc(O)cc2)C(Cl)(Cl)Cl)cc1`: the growth in assay [1] was 93.4%; in assay [2] it was 110%; in [3], 66.4%; in assay [4], 99.9%; in assay [5], 106%; in [6], 75.2%. In addition, the growth was 100% in assay [7]; 79.8% in [8]; 87.6% in [9]; 113% in assay [10]; 82.5% in assay [11]; 84.8% in assay [12]. The growth in [13] was 75.3%; in assay [14], 105%; in assay [15], 92.3%; in [16] it was 105%; in assay [17], 87.5%; in [18], 76.5%. In addition, the growth in assay [19] is 70.5%.

With `c1cc(OCCN2CCCCC2)cc(-c2n[nH]c3ccc(-c4ncn[nH]4)cc23)c1`, the growth was 79.7% in [1]; 21% in assay [2]; 46.1% in assay [3]; 86.2% in assay [4]; 84% in assay [5]; 86.9% in [6]. The growth is 43.4% in assay [7]; 31.9% in assay [8]; 30.8% in assay [9]; 46.5% in [10]; 76.7% in assay [11]; 68.2% in assay [12]. Also, the growth in assay [13] was 25.1%; in assay [14] it was 74.5%; in assay [15], 62.7%; in [16] it was 26.6%; in [17], 71%; in [18] it was 84.9%. Further, in assay [19], the growth is 27%.
